Source: PubChem BioAssay
The source made the active and inactive calls. Unless noted, no rule for the calls is given here.

Assays:
[1] = tested on: Wnt5a (protein binding on small-molecule microarray); test: Wnt5a binders on small-molecule microarray, primary screen, biophysical, 635/667 nm fluorescence (AID 1142); settings: 635 nm fluorescence, higher = more signal;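 also: fluorescence read at 667 nm with signal to noise per printed feature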
[2] = cell viability in Huh7 cells, primary screen, cytotoxicity control for HCV replication inhibitor project, CellTiter-Glo luminescence, basal, 48 h (AID 1143); settings: Huh7 HCV replicon, higher = more signal, called active from +8 up or from −8 down;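 also: Huh7 hepatoma cells carrying a hepatitis C replication reporter with no stimulus; test concentration not given here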
[3] = P. aeruginosa biofilm formation inhibitors, primary screen, PAO1 strain, BacTiter-Glo luminescence, LB-PBS (AID 1144); settings: 12 h, higher = more signal
[4] = CREB reporter modulators without forskolin, primary screen, cell-based, PC12, CRE-LacZ reporter, unstimulated (AID 1145); settings: no forskolin, luminescence, 4.5 h, higher = more signal, called active from +8 up or from −8 down
[5] = CREB reporter modulators under forskolin, primary screen, cell-based, PC12, CRE-LacZ reporter, forskolin-stimulated (AID 1146); settings: luminescence, 4.5 h, higher = more signal, called active from +8 up or from −8 down;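 also: PC12 cells with 6xCRE LacZ reporter stimulated by forskolin 10 µM; beta-galactosidase reporter signal reflecting CREB driven transcription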
[6] = biological target: Streptavidin (Streptomyces avidinii) (UniProt P22629); test: streptavidin binders on small-molecule microarray, primary screen, artefact control for SMM compound annotation, biophysical, 635/667 nm fluorescence (AID 1147); settings: streptavidin binding, higher = more signal;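 also: signal reflects streptavidin binding to arrayed compounds as a control protein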
[7] = small-molecule binders of probe aInhba, primary screen, biochemical, small-molecule microarray, 635/667 nm fluorescence (AID 1148); settings: higher = more signal;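 also: score merges 667nm spot fluorescence with signal-to-noise for antibody binding to printed compounds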
[8] = biological target: Torsin-1A (Homo sapiens) (UniProt O14656); test: torsin A binders from cell lysate, primary screen, small-molecule microarray, wild-type, 635/667 nm (AID 1149); settings: COS7 hTOR1A-WT lysate, 635 nm fluorescence, higher = more signal
[9] = biological target: Torsin-1A (Homo sapiens) (UniProt O14656); test: small-molecule binders of mutant TOR1A in lysate, primary screen, cell lysate, small-molecule microarray, COS7 lysate, 635/667 nm fluorescence (AID 1150); settings: COS7 hTOR1A mutant lysate, 635 nm fluorescence, higher = more signal;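 also: score pools 667 nm emission and signal to noise measuring lysate protein binding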
[10] = tested on: Sonic hedgehog protein (Shh); test: small-molecule binders of Shh protein, primary screen, biochemical, small-molecule microarray, 635/667 nm fluorescence (AID 1151); settings: small-molecule microarray binding, 635 nm fluorescence; higher = more signal;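 also: Shh protein binding to compounds spotted on small-molecule microarray slides; score combines spot fluorescence intensity with signal-to-noise across triplicate slides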

Chain of Streptavidin (Streptomyces avidinii) (P22629 whole entry, looked up): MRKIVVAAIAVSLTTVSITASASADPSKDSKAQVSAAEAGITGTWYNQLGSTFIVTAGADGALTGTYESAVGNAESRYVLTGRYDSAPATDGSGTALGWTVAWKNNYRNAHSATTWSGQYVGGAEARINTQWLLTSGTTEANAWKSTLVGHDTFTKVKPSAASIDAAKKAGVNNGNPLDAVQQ
Chain of Torsin-1A (Homo sapiens) (O14656 whole entry, looked up): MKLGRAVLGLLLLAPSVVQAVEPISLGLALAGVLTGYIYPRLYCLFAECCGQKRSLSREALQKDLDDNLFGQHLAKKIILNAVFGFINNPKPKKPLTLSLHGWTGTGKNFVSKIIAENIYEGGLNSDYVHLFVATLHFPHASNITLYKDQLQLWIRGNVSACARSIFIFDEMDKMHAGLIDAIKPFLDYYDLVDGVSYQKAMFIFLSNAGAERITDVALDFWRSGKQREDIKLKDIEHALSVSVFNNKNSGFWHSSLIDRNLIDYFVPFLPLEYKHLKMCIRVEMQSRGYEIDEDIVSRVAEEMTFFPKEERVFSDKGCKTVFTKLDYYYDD

SMILES | composite z-score [1] | z-score [2] | z-score [3] | z-score [4] | z-score [5] | composite z-score [6] | composite z-score [7] | composite z-score [8] | composite z-score [9] | composite z-score [10]
CC=CC(O)C1C=CC2C(=O)N(c3ccccc3)C(=O)C2N1Nc1ccc(C(C)C)cc1 (stereo not given) | 0.288 | 0.0547 (inactive) | -0.302 (inactive) | 0.0501 (inactive) | 0.133 (inactive) | 1.24 | 0.143 | -0.173 | 0.55 | -0.0469
COCCOC(=O)N1C(=O)[C@@]2(c3cc(C#CC4=CCCCC4)ccc31)[C@H](C(=O)NC[C@H](O)c1ccccc1)[C@H]1C(=O)O[C@H](c3ccccc3)[C@H](c3ccccc3)N1[C@@H]2c1ccc(O)cc1 | 0.236 | -3.91 (inactive) | 1.19 (inactive) | 0.208 (inactive) | -1.04 (inactive) | 1 | 0.221 | 0.838 | 0.652 | 1.34
COc1ccc(C(O)C2C=CC3C(=O)N(C)C(=O)C3N2Nc2ccccc2)cc1OCc1ccccc1 (stereo not given) | 0.0512 | 0.142 (inactive) | -0.292 (inactive) | 1.21 (inactive) | -0.389 (inactive) | 0.863 | 0.0528 | 0.155 | 0.992 | -0.237
CCOC(=O)C[C@H]1[C@H](OC(=O)c2ccccc2-c2ccccc2)[C@@H](NC(=O)Cc2ccc(OC)cc2)c2cc(OCCCO)ccc2N1C(=O)c1ccccc1 | 0.222 | -0.0369 (inactive) | 0.817 (inactive) | 4.57 (inactive) | 2.83 (inactive) | -0.105 | -0.287 | -0.259 | 0.405 | -0.127
Cc1cc(C)c(C(O)C2C=CC3C(=O)N(C)C(=O)C3N2Nc2ccccc2)c(C)c1 (stereo not given) | 0.701 | 1.06 (inactive) | 0.3 (inactive) | 0.246 (inactive) | -0.354 (inactive) | 0.66 | 1.55 | 0.405 | 0.738 | -0.0207
C=CCNC(=O)[C@@H]1[C@H]2C(=O)O[C@H](c3ccccc3)[C@H](c3ccccc3)N2[C@H](c2ccc(OCCO)cc2)[C@@]12C(=O)Nc1ccccc12 | 0.358 | -4.32 (inactive) | -2.23 (inactive) | -0.905 (inactive) | -1.87 (inactive) | 0.226 | -0.102 | 0.355 | 0.209 | 1.61
COc1ccc(NN2C(C(O)c3ccc(OC)c(OCc4ccccc4)c3)C=CC3C(=O)N(C4CCCCC4)C(=O)C32)cc1 (stereo not given) | 0.285 | -2.17 (inactive) | -1.73 (inactive) | -0.322 (inactive) | 0.693 (inactive) | 1.19 | 0.0769 | -0.196 | 0.185 | -0.504
CCOC(=O)C1=CC[C@@H](c2ccccc2Cl)N(S(=O)(=O)c2ccc(C)cc2)C1 | 0.149 | -5.35 (inactive) | -0.602 (inactive) | 0.173 (inactive) | -0.0077 (inactive) | 0.884 | 0.0569 | 0.623 | 0.738 | -0.53
COCCOC(=O)N1C(=O)[C@@]2(c3cc(C#CCNC(N)=O)ccc31)[C@H](C(=O)N1CCN(c3ncccn3)CC1)[C@H]1C(=O)O[C@H](c3ccccc3)[C@H](c3ccccc3)N1[C@@H]2c1ccccc1OCCO | 0.518 | -1.32 (inactive) | -0.94 (inactive) | -0.141 (inactive) | -0.44 (inactive) | 0.605 | 0.0184 | 0.223 | 0.416 | 0.692
COCCOC(=O)N1C(=O)[C@@]2(c3cc(C#CCC(C(=O)OC)C(=O)OC)ccc31)[C@H](c1ccc(O)cc1)N1[C@H](c3ccccc3)[C@H](c3ccccc3)OC(=O)[C@H]1[C@@H]2C(N)=O | 0.641 | -0.427 (inactive) | 0.075 (inactive) | -0.329 (inactive) | 0.305 (inactive) | 1.04 | 0.215 | 1.61 | 1.35 | 0.922
CC(C)C(=C=CC[C@H](O)c1ccccc1OCCO)C[C@H](O)c1ccccn1 | 0.257 | -0.667 (inactive) | -0.0531 (inactive) | 4.99 (inactive) | 0.0622 (inactive) | -0.199 | -0.0205 | 0.635 | 1.59 | 1.63
O=C(CS)NCCCCCCNC(=O)[C@H]1C[C@H]2C(=O)N3CCC[C@H]3C(=O)N2[C@H]1c1cccc(OCCO)c1 | 0.35 | -0.521 (inactive) | -0.357 (inactive) | 0.549 (inactive) | 0.581 (inactive) | 0.359 | -0.0917 | 0.536 | 1.31 | 1.52
COc1cc(C(O)C2C=CC3C(=O)N(c4ccccc4)C(=O)C3N2Nc2ccc(C#N)cc2)cc(OC)c1OC (stereo not given) | 0.537 | 0.616 (inactive) | -0.201 (inactive) | 0.426 (inactive) | 0.238 (inactive) | 1.66 | 0.201 | 0.249 | 0.204 | 0.117
[N-]=[N+]=NCc1ccccc1C[C@]1(C(=O)NCCN2CCOCC2)N=C(c2ccc(OCCCO)cc2)O[C@H]1c1ccccc1N=[N+]=[N-] | 0.152 | -3.01 (inactive) | -0.446 (inactive) | 1.65 (inactive) | -0.891 (inactive) | 1.05 | 0.279 | 0.304 | 0.283 | -0.0478
